Laboratory results: PubChem BioAssay (Tox21)
Inconclusive results are not listed. Active and inactive are the calls of the source. Unless noted, calls follow the shape of the full dose curve.

What was measured:
[1] = Nuclear factor erythroid 2-related factor 2/antioxidant responsive element (Nrf2/ARE) small molecule agonists: qHTS cell viability counter screen in human keratinocytes (AID 1919968; active = well fitted curve in the direction sought with a large enough effect in the repeat runs; an effect the other way counts as inactive or inconclusive; also: nearly all actives have a fitted effect of over 55% in size; also: potency is read from the fitted curve at half-maximal effect)
In short: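 Cells of the KeratinoSens line were plated at 1,500 per well and left for 5 h before compound transfer from DMSO stocks. After a 23 h incubation (37 C, 5% CO2), CellTiter-Fluor was added. Signal was taken as fluorescence intensity 1 h later.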

[2] = Nuclear factor erythroid 2-related factor 2/antioxidant responsive element (Nrf2/ARE) small molecule agonists: luciferase reporter gene qHTS assay in human keratinocytes (AID 1919969); also: nearly all actives have a fitted effect of over 35% in size; also: potency is read from the fitted curve at half-maximal effect
[3] = target: Gonadotropin-releasing hormone receptor (Homo sapiens) (UniProt P30968); test: Human gonadotropin-releasing hormone receptor (GnRHR) small molecule agonists, calcium flux assay in GnRHR-HEK293 cells (AID 1920063); also: nearly all actives have a fitted effect of over 35% in size; also: potency is read from the fitted curve at half-maximal effect
Gonadotropin-releasing hormone receptor (Homo sapiens), sequence (P30968 whole entry, looked up): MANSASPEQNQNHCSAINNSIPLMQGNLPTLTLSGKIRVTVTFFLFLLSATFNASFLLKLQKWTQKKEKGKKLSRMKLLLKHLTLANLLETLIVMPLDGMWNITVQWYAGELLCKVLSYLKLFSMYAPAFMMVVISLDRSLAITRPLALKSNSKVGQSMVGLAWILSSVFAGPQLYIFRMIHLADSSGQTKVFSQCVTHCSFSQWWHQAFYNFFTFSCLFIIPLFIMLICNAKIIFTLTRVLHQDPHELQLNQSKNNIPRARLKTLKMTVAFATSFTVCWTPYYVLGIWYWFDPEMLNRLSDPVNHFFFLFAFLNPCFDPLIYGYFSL
In short: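 Compounds dissolved in DMSO are pin-transferred onto dye-loaded GnRHR-HEK293 cells, which were seeded 18 h before at 37 C/5% CO2. Calcium signal is read as fluorescence intensity at 1 s intervals for 3 min.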

[4] = target: KiSS-1 receptor (Homo sapiens) (UniProt Q969F8); test: Human kisspeptin (KISS1R) small molecule agonists, calcium flux assay in KISS1R-HEK293 cells (AID 1920064; active = well fitted curve in the direction sought with a large enough effect in the repeat runs; an effect the other way counts as inactive or inconclusive)
KiSS-1 receptor (Homo sapiens), sequence (Q969F8 whole entry, looked up): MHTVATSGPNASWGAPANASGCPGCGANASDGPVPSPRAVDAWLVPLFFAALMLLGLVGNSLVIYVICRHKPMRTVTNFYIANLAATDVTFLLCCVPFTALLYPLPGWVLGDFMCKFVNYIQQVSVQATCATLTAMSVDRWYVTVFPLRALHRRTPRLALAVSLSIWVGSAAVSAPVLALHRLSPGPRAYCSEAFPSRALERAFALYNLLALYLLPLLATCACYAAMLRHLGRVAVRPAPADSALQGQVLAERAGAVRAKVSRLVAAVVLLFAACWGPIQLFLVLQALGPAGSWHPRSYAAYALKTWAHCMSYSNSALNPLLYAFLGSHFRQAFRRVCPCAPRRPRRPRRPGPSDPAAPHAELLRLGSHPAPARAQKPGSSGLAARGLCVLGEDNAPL
In short: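 Cell line: HEK293, stable human KISS1R. Dye loading 1 h at 37 C after 18 h culture. Read: kinetic fluorescence, 480/540 nm, 3 min at 1 s intervals.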

[5] = p53 small molecule agonists, cell-based qHTS assay with human liver microsomes (AID 1963577); also: potency is read from the fitted curve at half-maximal effect;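 as to activation: p53 response element beta-lactamase reporter cells with liver microsomes plus NADPH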
In short: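 p53RE-bla cells; 5 h settle, 37 C/5% CO2; cpd + HLM 0.5 mg/mL + NADPH 0.5 mg/mL (final); 16 h 37 C; LiveBLAzer 2 h RT dark; fluorescence readout.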

[6] = p53 small molecule agonists, cell-based qHTS assay with human liver microsomes: qHTS cell viability counter screen (AID 1963579); also: nearly all actives have a fitted effect of over 45% in size; also: potency is read from the fitted curve at half-maximal effect
In short: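 Luminescent CellTiter-Glo read-out, 30 min at room temperature, gauged cytotoxicity in p53RE-bla cells exposed 16 h at 37 C to DMSO-dissolved compounds with metabolic activation by human liver microsomes and NADPH, each 0.5 mg/mL final.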

[7] = p53 small molecule agonists, cell-based qHTS assay (AID 1963582; active = well fitted activation curve with a large enough effect in the signal ratio in the repeat runs, not every such curve was filed as active; the % refers to the signal ratio)
In short: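 16 h compound exposure (37 C) of p53 response element–bla cells, preceded by 5 h recovery at 37 C/5% CO2; read-out via LiveBLAzer B/G FRET substrate, 2 h RT, fluorescence intensity.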

[8] = target: Muscarinic acetylcholine receptor M1 (Homo sapiens) (UniProt P11229); test: Cholinergic receptor muscarinic 1 (CHRM1) small molecule agonists, cell-based qHTS assay (AID 1963589); also: nearly all actives have a fitted effect of over 35% in size
Muscarinic acetylcholine receptor M1 (Homo sapiens), sequence (P11229 whole entry, looked up): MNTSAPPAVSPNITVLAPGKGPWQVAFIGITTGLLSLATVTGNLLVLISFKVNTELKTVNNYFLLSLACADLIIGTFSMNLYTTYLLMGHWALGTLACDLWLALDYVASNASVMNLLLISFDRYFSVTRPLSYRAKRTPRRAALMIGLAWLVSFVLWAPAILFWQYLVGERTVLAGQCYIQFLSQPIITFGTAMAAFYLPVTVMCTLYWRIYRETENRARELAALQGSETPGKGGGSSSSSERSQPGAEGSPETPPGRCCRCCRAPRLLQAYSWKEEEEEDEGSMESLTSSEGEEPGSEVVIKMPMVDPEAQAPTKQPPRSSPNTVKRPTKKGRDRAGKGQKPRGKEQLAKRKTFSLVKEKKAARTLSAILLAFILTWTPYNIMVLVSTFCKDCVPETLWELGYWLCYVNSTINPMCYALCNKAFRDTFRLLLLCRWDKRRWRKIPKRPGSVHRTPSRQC
In short: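 Homogeneous fluorescence calcium flux, agonist mode. Human M1-expressing CHO cells; compound dosed at 15 concentrations, three independent runs; signal sampled every 1 sec.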

[9] = cAMP Responsive Elements (CRE) small molecule agonists, cell-based qHTS assay (AID 1963590)
In short: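 HEK 293T cells stably bearing CRE-bla were plated at 2,000 cells per well and rested 18 h. Compounds, positive controls or DMSO were added for 3 h at 37 C. LiveBLAzer B/G substrate was then loaded for 2 h at room temperature.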

[10] = cAMP Responsive Elements (CRE) small molecule antagonists, cell-based qHTS assay (AID 1963591; active = well fitted inhibition curve with a large enough effect in the signal ratio in the repeat runs, not every such curve was filed as active; the % refers to the signal ratio)
In short: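 First, CRE-bla HEK293T cells settled 18 h at 37 C. Next, compound and 0.25 uM final NKH477 were applied for 3 h. Last, LiveBLAzer B/G substrate was loaded for 2 h at room temperature.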

[11] = target: Beta-2 adrenergic receptor (Homo sapiens) (UniProt P07550); test: Adrenergic beta2 receptor (ADRB2) small molecule antagonists, cell-based qHTS assay (AID 1963592); also: nearly all actives have a fitted effect of over 50% in size; also: potency is read from the fitted curve at half-maximal effect
Beta-2 adrenergic receptor (Homo sapiens), sequence (P07550 whole entry, looked up): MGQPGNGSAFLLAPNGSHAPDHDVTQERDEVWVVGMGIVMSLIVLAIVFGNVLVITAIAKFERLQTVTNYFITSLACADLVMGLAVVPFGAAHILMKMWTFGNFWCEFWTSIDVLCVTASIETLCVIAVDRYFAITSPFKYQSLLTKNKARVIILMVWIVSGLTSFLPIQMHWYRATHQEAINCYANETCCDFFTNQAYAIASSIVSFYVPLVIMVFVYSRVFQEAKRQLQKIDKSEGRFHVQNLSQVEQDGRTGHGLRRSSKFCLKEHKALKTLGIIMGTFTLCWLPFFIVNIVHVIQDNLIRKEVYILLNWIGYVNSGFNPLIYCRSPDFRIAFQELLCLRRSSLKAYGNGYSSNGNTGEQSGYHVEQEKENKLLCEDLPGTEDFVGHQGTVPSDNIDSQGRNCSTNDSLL
In short: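 Assay format: CHO-ADRB2 cells, 18-20hr seeding at 37C/5% CO2, then compound plus 1nM isoproterenol agonist mix for 0.5hr RT. Homogeneous time-resolved fluorescence cAMP detection after 1hr, expressed as 665/615 nm ratio.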

[12] = target: D(2) dopamine receptor (Homo sapiens) (UniProt P14416); test: Dopamine D2 receptor (DRD2) small molecule agonists, cell-based qHTS assay (AID 1963594); also: nearly all actives have a fitted effect of over 35% in size
D(2) dopamine receptor (Homo sapiens), sequence (P14416 whole entry, looked up): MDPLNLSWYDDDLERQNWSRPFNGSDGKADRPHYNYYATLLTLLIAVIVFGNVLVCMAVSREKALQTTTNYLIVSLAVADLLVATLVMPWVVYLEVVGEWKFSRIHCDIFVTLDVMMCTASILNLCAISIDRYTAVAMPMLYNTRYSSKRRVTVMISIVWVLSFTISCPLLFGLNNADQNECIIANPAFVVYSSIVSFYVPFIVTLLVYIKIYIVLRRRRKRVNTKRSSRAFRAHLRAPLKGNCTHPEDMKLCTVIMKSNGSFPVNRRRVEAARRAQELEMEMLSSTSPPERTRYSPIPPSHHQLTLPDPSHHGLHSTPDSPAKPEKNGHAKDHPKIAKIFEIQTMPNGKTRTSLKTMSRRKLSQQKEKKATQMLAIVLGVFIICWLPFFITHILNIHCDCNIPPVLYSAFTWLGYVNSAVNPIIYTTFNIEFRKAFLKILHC
In short: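 HEK293 cells stably expressing DRD2 were cultured 24 h at 37 C, then given Ro20-1724 (0.1 mM final) and compounds for 10 min at room temperature. NKH477 (200nM) was then added for 30 min. cAMP was read by HTRF.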

[13] = target: D(2) dopamine receptor (Homo sapiens) (UniProt P14416); test: Dopamine D2 receptor (DRD2) small molecule antagonists, cell-based qHTS assay (AID 1963595; active = well fitted inhibition curve with a large enough effect in the signal ratio in the repeat runs, with a control signal flat; the % refers to the signal ratio; also: potency is read from the fitted curve at half-maximal effect)
In short: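 Readout: HTRF cAMP, cAMP-d2 competing with cellular cAMP for anti-cAMP cryptate, read after 1 h. Cells: DRD2-HEK293. Conditions: 0.1 mM Ro20-1724, 12 nM quinpirole, 200 nM NKH477, 30 min RT.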

[14] = p53 small molecule agonists, cell-based qHTS assay with rat liver microsomes: qHTS cell viability counter screen (AID 1963580); also: nearly all actives have a fitted effect of over 45% in size
In short: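 Counter screen for cytotoxicity under metabolic activation: rat liver microsomes and NADPH, 0.5 mg/mL final each, added with compounds to p53RE-bla HCT-116 cells; 16 h at 37 C, then ATP luminescence read.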

[15] = p53 small molecule agonists, cell-based qHTS assay: qHTS cell viability counter screen (AID 1963581); also: nearly all actives have a fitted effect of over 45% in size; also: potency is read from the fitted curve at half-maximal effect
In short: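 ATP content measured by luminescence in HCT-116 p53RE-bla cells treated 16 h at 37 C, same wells as the reporter screen.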

[16] = target: 5-hydroxytryptamine receptor 2A (Homo sapiens) (UniProt P28223); test: 5-hydroxytryptamine receptor 2A (HTR2A) small molecule antagonists, cell-based qHTS assay (AID 1963586); also: nearly all actives have a fitted effect of over 45% in size
5-hydroxytryptamine receptor 2A (Homo sapiens), sequence (P28223 whole entry, looked up): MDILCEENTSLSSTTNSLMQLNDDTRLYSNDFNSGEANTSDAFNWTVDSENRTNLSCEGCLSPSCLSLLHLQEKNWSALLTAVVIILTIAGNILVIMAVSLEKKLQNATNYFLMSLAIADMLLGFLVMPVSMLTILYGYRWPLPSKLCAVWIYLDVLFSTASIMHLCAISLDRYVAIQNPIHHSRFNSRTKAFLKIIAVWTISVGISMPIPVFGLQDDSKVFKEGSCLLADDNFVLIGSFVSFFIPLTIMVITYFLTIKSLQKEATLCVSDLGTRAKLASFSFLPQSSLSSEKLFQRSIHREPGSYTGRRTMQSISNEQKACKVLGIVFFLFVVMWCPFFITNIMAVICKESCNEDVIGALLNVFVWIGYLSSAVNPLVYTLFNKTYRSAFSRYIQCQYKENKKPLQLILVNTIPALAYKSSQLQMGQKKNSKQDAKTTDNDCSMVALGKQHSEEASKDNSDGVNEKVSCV
In short: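 CHO cells stably expressing human HTR2A were plated for 18 h at 37 C, then loaded with calcium dye for 1 h. Compounds were preincubated 5 min at room temperature before DOI (4 nM solution) was added. Kinetic fluorescence was read for 3 min.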

[17] = target: 5-hydroxytryptamine receptor 2A (Homo sapiens) (UniProt P28223); test: 5-hydroxytryptamine receptor 2A (HTR2A) small molecule agonists, cell-based qHTS assay (AID 1963587); also: nearly all actives have a fitted effect of over 30% in size; also: potency is read from the fitted curve at half-maximal effect
In short: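 HTR2A-CHO cells, plated 18 h at 37 C/5% CO2, dye-loaded 1 h at 37 C; compounds in DMSO added by pin tool (agonist mode). Intracellular calcium flux read as kinetic fluorescence on FDSS over 2 min at 1 s intervals.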

[18] = target: Muscarinic acetylcholine receptor M1 (Homo sapiens) (UniProt P11229); test: Cholinergic receptor muscarinic 1 (CHRM1) small molecule antagonists, cell-based qHTS assay (AID 1963588); also: nearly all actives have a fitted effect of over 40% in size
In short: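 Compounds were tested at 15 concentrations in three independent runs. Dye-loaded CHRM1-CHO cells were exposed 5 min at room temperature before stimulation by acetylcholine added at 50nM. Intracellular calcium was read kinetically on FDSS for 3 min.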

[19] = target: Beta-2 adrenergic receptor (Homo sapiens) (UniProt P07550); test: Adrenergic beta2 receptor (ADRB2) small molecule agonists, cell-based qHTS assay (AID 1963593);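 also: CHO cells stably overexpressing human ADRB2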
In short: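 CHO cells stably over-expressing ADRB2 were plated overnight at 37C, then dosed with compounds plus a stimulation mix containing 100uM IBMX and 25uM Ro-20-1724 for 0.5hr at room temperature. cAMP was measured by HTRF competition, 1hr.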

[20] = G protein-coupled receptor (GPCR) small molecule agonists, calcium flux assay: HEK293 wild type cell line counter screen (AID 1920065)
In short: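 Tox21 10K compounds, 15 concentrations each in triplicate, pin-transferred in DMSO onto dye-loaded cells; kinetic read at 480/540 nm for 3 min, 1 s intervals.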

Measured: Potency

C[C@H]1CNCCc2ccc(Cl)cc21
active: [11] 23.7 µM
not listed: [14] | [15] | [16] | [17] | [18] | [19] | [20]
inactive: all other assays above

CC(C)(C#N)C(C)(C)C#N
not listed: [7] | [19] | [20]
inactive: all other assays above

COc1ccc2c(c1OC)C(=O)O[C@H]2[C@@H]1c2cc3c(cc2CCN1C)OCO3
not listed: [12] | [14] | [18] | [20]
inactive: all other assays above

CCOP(=S)(OCC)SCS(=O)(=O)CC
active: [5] 1.62 µM
not listed: [10] | [20]
inactive: all other assays above

CC(=O)[O][Pb]([c]1ccccc1)([c]1ccccc1)[c]1ccccc1
active: [1] 3.86 µM | [2] 0.864 µM | [3] 30.9 µM | [6] 4.08 µM | [15] 16.2 µM | [17] 49 µM | [13] 4.33 µM
inactive: [4] | [5] | [16]

CN1C(=O)CN=C(c2ccccc2)c2cc([N+](=O)[O-])ccc21
not listed: [8] | [16] | [17] | [18] | [20]
inactive: all other assays above

O=C(O)[C@H](O)[C@@H](O)C(=O)O
not listed: [5] | [6] | [7] | [11] | [14] | [15] | [19]
inactive: all other assays above

CCCCC(CC)COP(=O)(Oc1ccccc1)Oc1ccccc1 (stereo not drawn)
active: [2] 30.6 µM
not listed: [5] | [6] | [7] | [9] | [10] | [15]
inactive: all other assays above

O=C1CN=C(c2ccccc2)c2cc([N+](=O)[O-])ccc2N1
not listed: [5] | [6] | [7] | [8] | [16] | [17] | [18] | [19]
inactive: all other assays above
